Data reported in PubChem BioAssay AID1159580 (chemical genetic matrix, 2015).
Where “and” joins values, the source holds several entries; their conditions need not be identical. Equal values may be shown once. Hit rate of the full screen: of about 5,500 compounds, about 2,000 (36%) were called active. Inconclusive results (about 18%) are left out. Rule as the data show it: active = normalized growth mostly below about 0.91 (no sharp cut-off); inconclusive = no clear call, values can overlap the other calls; inactive = mostly above about 0.92. This is one part of the list.

Assay: chemical genetic growth profiling, strain panel (AID 1159580);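 also: tested at 20 µM; growth read once vehicle control cultures reached saturation at 30 °C; 1 = growth at the plate median or of vehicle wells; lower values mean less growth of the strain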
Conditions: growth OD

Measured: normalized growth

CO[C@@H]1C[C@H](O[C@H]2CC[C@]3(C)C4CC[C@]5(C)[C@@H](C6=CC(=O)OC6)CC[C@]5(O)[C@@H]4CC[C@]3(O)C2)O[C@H](C)[C@@H]1O (some centres not stated)
active: S. cerevisiae deletion strains, locus YAL013W, strain DEP1, stronger effect = lower value 0.869 | S. cerevisiae deletion strains, locus YDL192W, strain arf1, stronger effect = lower value 0.888 | S. cerevisiae deletion strains, locus YDR502C, strain sam2, stronger effect = lower value 0.893 | S. cerevisiae deletion strains, locus YGR135W, strain pre9, stronger effect = lower value 0.865 | S. cerevisiae deletion strains, locus YHR200W, strain rpn10, stronger effect = lower value 0.92 | S. cerevisiae deletion strains, locus YIL125W, strain kgd1, stronger effect = lower value 0.926 | S. cerevisiae deletion strains, locus YKL085W, strain MDH1 (second series), stronger effect = lower value 0.897 | S. cerevisiae deletion strains, locus YKL085W, strain MDH1, stronger effect = lower value 0.897 | S. cerevisiae deletion strains, locus YKR001C, strain vps1, stronger effect = lower value 0.76 | S. cerevisiae deletion strains, locus YLR418C, strain cdc73, stronger effect = lower value 0.651 | S. cerevisiae deletion strains, locus YMR223W, strain ubp8, stronger effect = lower value 0.889 | S. cerevisiae deletion strains, locus YOR184W, strain ser1, stronger effect = lower value 0.606 | S. cerevisiae strains, strain wild type, stronger effect = lower value 0.899
inactive: S. cerevisiae deletion strains, locus YBR021W, strain FUR4, stronger effect = lower value 0.961 | S. cerevisiae deletion strains, locus YBR229C, strain ROT2, stronger effect = lower value 1 | S. cerevisiae deletion strains, locus YCL029C, strain bik1, stronger effect = lower value 1.02 | S. cerevisiae deletion strains, locus YDL035C, strain GPR1, stronger effect = lower value 0.905 | S. cerevisiae deletion strains, locus YDL074C, strain BRE1, stronger effect = lower value 0.987 | S. cerevisiae deletion strains, locus YDL101C, strain DUN1, stronger effect = lower value 1.02 | S. cerevisiae deletion strains, locus YDL134C, strain PPH21, stronger effect = lower value 1 | S. cerevisiae deletion strains, locus YDL185W, strain tfp1, stronger effect = lower value 1.05 | S. cerevisiae deletion strains, locus YDR101C, strain arx1, stronger effect = lower value 1.01 | S. cerevisiae deletion strains, locus YDR162C, strain NBP2, stronger effect = lower value 0.881 | S. cerevisiae deletion strains, locus YDR318W, strain mcm21, stronger effect = lower value 0.987 | S. cerevisiae deletion strains, locus YDR388W, stronger effect = lower value 1 | S. cerevisiae deletion strains, locus YEL061C, strain CIN8, stronger effect = lower value 1.01 | S. cerevisiae deletion strains, locus YER110C, stronger effect = lower value 1.02 | S. cerevisiae deletion strains, locus YER155C, strain BEM2, stronger effect = lower value 1.01 | S. cerevisiae deletion strains, locus YER167W, strain BCK2, stronger effect = lower value 0.95 | S. cerevisiae deletion strains, locus YGL078C, strain dbp3, stronger effect = lower value 0.96 | S. cerevisiae deletion strains, locus YGL086W, strain mad1, stronger effect = lower value 0.935 | S. cerevisiae deletion strains, locus YGL248W, strain PDE1, stronger effect = lower value 1.02 | S. cerevisiae deletion strains, locus YGR078C, strain PAC10, stronger effect = lower value 0.926 | S. cerevisiae deletion strains, locus YGR252W, strain gcn5, stronger effect = lower value 0.844 | S. cerevisiae deletion strains, locus YHR030C, strain SLT2, stronger effect = lower value 1.02 and 1.05 | S. cerevisiae deletion strains, locus YHR079C, strain IRE1 (second series), stronger effect = lower value 1.02 | S. cerevisiae deletion strains, locus YHR079C, strain IRE1, stronger effect = lower value 1.07 | S. cerevisiae deletion strains, locus YHR094C, strain hxt1, stronger effect = lower value 1.02 | S. cerevisiae deletion strains, locus YHR129C, strain ARP1, stronger effect = lower value 1.01 | S. cerevisiae deletion strains, locus YIL066C, strain RNR3, stronger effect = lower value 0.956 | S. cerevisiae deletion strains, locus YIL073C, strain SPO22, stronger effect = lower value 1.04 | S. cerevisiae deletion strains, locus YIR030C, strain dcg1, stronger effect = lower value 1.01 | S. cerevisiae deletion strains, locus YJL095W, strain BCK1, stronger effect = lower value 1.03 and 1.05 | S. cerevisiae deletion strains, locus YJL134W, strain LCB3, stronger effect = lower value 1.01 | S. cerevisiae deletion strains, locus YJL168C, strain set2, stronger effect = lower value 1.02 | S. cerevisiae deletion strains, locus YJL187C, strain SWE1 (second series), stronger effect = lower value 1.04 | S. cerevisiae deletion strains, locus YJR043C, strain POL32, stronger effect = lower value 0.949 | S. cerevisiae deletion strains, locus YJR066W, strain TOR1, stronger effect = lower value 0.987 | S. cerevisiae deletion strains, locus YJR075W, strain HOC1, stronger effect = lower value 0.901 | S. cerevisiae deletion strains, locus YKL009W, strain mrt4, stronger effect = lower value 0.917 | S. cerevisiae deletion strains, locus YKL068W, stronger effect = lower value 0.996 | S. cerevisiae deletion strains, locus YLR039C, strain RIC1, stronger effect = lower value 0.887 | S. cerevisiae deletion strains, locus YLR058C, strain SHM2, stronger effect = lower value 1.01 | S. cerevisiae deletion strains, locus YLR102C, strain apc9, stronger effect = lower value 1.03 | S. cerevisiae deletion strains, locus YLR113W, strain HOG1, stronger effect = lower value 0.964 | S. cerevisiae deletion strains, locus YLR262C, strain YPT6, stronger effect = lower value 0.879 | S. cerevisiae deletion strains, locus YLR268W, strain sec22, stronger effect = lower value 0.95 | S. cerevisiae deletion strains, locus YLR330W, strain CHS5, stronger effect = lower value 1.01 | S. cerevisiae deletion strains, locus YLR342W, strain FKS1 (second series), stronger effect = lower value 0.953 | S. cerevisiae deletion strains, locus YLR371W, strain rom2, stronger effect = lower value 1.05 | S. cerevisiae deletion strains, locus YML016C, strain PPZ1, stronger effect = lower value 1 | S. cerevisiae deletion strains, locus YML032C, strain rad52, stronger effect = lower value 0.988 | S. cerevisiae deletion strains, locus YML124C, strain tub3, stronger effect = lower value 1.02 | S. cerevisiae deletion strains, locus YMR078C, strain ctf18, stronger effect = lower value 1.02 | S. cerevisiae deletion strains, locus YMR263W, strain SAP30, stronger effect = lower value 1.02 | S. cerevisiae deletion strains, locus YMR307W, strain GAS1, stronger effect = lower value 0.815 | S. cerevisiae deletion strains, locus YNL067W, strain RPL9B, stronger effect = lower value 0.99 | S. cerevisiae deletion strains, locus YNL128W, strain TEP1, stronger effect = lower value 0.925 | S. cerevisiae deletion strains, locus YNL153C, strain GIM3, stronger effect = lower value 1.03 | S. cerevisiae deletion strains, locus YNL183C, strain NPR1, stronger effect = lower value 0.988 | S. cerevisiae deletion strains, locus YNL233W, strain BNI4, stronger effect = lower value 0.941 | S. cerevisiae deletion strains, locus YNL250W, strain rad50, stronger effect = lower value 0.964 | S. cerevisiae deletion strains, locus YNL271C, strain bni1, stronger effect = lower value 0.999 | S. cerevisiae deletion strains, locus YNL298W, strain CLA4, stronger effect = lower value 0.944 | S. cerevisiae deletion strains, locus YNL307C, strain MCK1, stronger effect = lower value 1.02 | S. cerevisiae deletion strains, locus YNL322C, strain KRE1, stronger effect = lower value 0.999 | S. cerevisiae deletion strains, locus YNR052C, strain pop2, stronger effect = lower value 1.02 | S. cerevisiae deletion strains, locus YOL012C, strain htz1 2.27 | S. cerevisiae deletion strains, locus YOL147C, strain pex11, stronger effect = lower value 1.02 | S. cerevisiae deletion strains, locus YOR061W, strain CKA2, stronger effect = lower value 1.01 | S. cerevisiae deletion strains, locus YOR069W, strain VPS5, stronger effect = lower value 1.01 | S. cerevisiae deletion strains, locus YOR136W, strain idh2, stronger effect = lower value 0.983 | S. cerevisiae deletion strains, locus YOR144C, strain elg1, stronger effect = lower value 1.01 | S. cerevisiae deletion strains, locus YOR231W, strain MKK1, stronger effect = lower value 1.05 | S. cerevisiae deletion strains, locus YOR316C, strain cot1, stronger effect = lower value 1.02 | S. cerevisiae deletion strains, locus YPL055C, strain LGE1, stronger effect = lower value 0.877 | S. cerevisiae deletion strains, locus YPL256C, strain CLN2, stronger effect = lower value 1.11 | S. cerevisiae deletion strains, locus YPR119W, strain clb2, stronger effect = lower value 1.02 | S. cerevisiae deletion strains, locus YPR141C, strain kar3, stronger effect = lower value 1.02 | S. cerevisiae deletion strains, locus YPR163C, strain tif3, stronger effect = lower value 0.993 | S. cerevisiae deletion strains, locus YPR167C, strain met16, stronger effect = lower value 0.934 | S. cerevisiae deletion strains, strain wtn01, stronger effect = lower value 0.921
